Experimental data published in PubChem BioAssay (NCATS).
Results filed as inconclusive are left out. A call without a number means that no potency is given here. Calls of active or inactive are those of the source. The call rests on the fitted dose curve; in most records, active means well fitted inhibition curve with a large enough effect; inconclusive means small, poorly fitted or top-dose-only effect, or effect the other way; inactive means flat fitted curve, though single readings scatter.

biological target: ATP-dependent 6-phosphofructokinase (Trypanosoma brucei brucei) (UniProt O15648); assay: qHTS Assay to Find Inhibitors of T. brucei phosphofructokinase: hit validation (AID 492961);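 further: luminescence reports ADP formed as PFK phosphorylates fructose-6-phosphate with ATP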; settings: T. brucei PFK, ADP-Glo luminescence; series mostly up to 51.4 µM
Outline: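 Percent activity derived from corrected luminescence, normalized between 0x and 1x enzyme controls, then fitted to concentration-response curves. Conditions: 1.25 nM PFK, 0.1 mM ATP, 0.5 mM F6P, 45 min RT.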

Chain of ATP-dependent 6-phosphofructokinase (Trypanosoma brucei brucei) (O15648 whole entry, looked up): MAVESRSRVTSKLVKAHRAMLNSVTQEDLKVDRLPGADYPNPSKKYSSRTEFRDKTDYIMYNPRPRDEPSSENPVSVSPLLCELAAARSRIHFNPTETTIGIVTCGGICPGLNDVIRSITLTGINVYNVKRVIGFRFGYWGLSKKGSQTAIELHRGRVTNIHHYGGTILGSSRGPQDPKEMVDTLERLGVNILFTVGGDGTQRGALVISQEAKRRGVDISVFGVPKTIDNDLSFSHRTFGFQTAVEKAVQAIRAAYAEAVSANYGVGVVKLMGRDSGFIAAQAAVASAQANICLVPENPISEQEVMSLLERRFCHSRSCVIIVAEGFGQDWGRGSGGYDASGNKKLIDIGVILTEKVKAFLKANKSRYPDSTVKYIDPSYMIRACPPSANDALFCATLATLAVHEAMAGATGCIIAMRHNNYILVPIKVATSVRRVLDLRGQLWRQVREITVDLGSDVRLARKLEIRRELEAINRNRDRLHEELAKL

Row | SMILES | Potency
1 | CCCCNCC(O)c1ccc(O)cc1 (centres undefined) | inactive
2 | CCCCCCCCCC(=O)O[C@H]1CC[C@H]2[C@@H]3CCC4=CC(=O)CC[C@]4(C)[C@H]3CC[C@]12C | inactive
3 | CCC(=O)O[C@@](Cc1ccccc1)(c1ccccc1)[C@@H](C)CN(C)C | inactive
4 | CCC(C)(S(=O)(=O)CC)S(=O)(=O)CC | inactive
5 | CNC(=O)Oc1ccccc1C(=O)Nc1ccccc1 | inactive
6 | CC(N)Cc1ccc(O)cc1 (centres undefined) | inactive
7 | C#CC(C)(O)CC (centres undefined) | inactive
8 | CCC1C(C)=NN=C(c2ccc(OC)c(OC)c2)c2cc(OC)c(OC)cc21 (centres undefined) | inactive
9 | c1ccc2sc(SNC3CCCCC3)nc2c1 | inactive
10 | O=Cc1ccco1 | inactive
11 | OC(c1ccccc1)(c1ccccc1)C1CN2CCC1CC2 (centres undefined) | inactive
12 | CC1CCC(C(C)C)C(OC(=O)c2ccccc2N)C1 (centres undefined) | inactive
13 | O=C1CCO1 | inactive
14 | O=C(NCNC(=O)NC1C(=O)NC(=O)N1CO)NC1C(=O)NC(=O)N1CO (centres undefined) | inactive
15 | CCC1(CC)C(=O)NC(=O)N(C)C1=O | inactive
16 | C[C@]12CCC(=O)C[C@@H]1CC[C@@H]1[C@@H]2CC[C@]2(C)[C@@H](O)CC[C@@H]12 | inactive
17 | O=C(CCl)c1ccc(Oc2ccc(C(=O)CCl)cc2)cc1 | inactive
18 | CC(C)(C)c1cc(O)ccc1O | inactive
19 | CNC(C)C(O)c1ccc(O)cc1 (centres undefined) | inactive
